High-throughput results deposited in PubChem BioAssay by National Center for Advancing Translational Sciences (NCATS).
The list is not random: actives were taken first. Their share in the collection is about 11%.
PNC inhibitor = blocks assembly of the perinucleolar compartment. PC3M PTB-GFP, PNC prevalence imaging, 16 h; hits give low values. activity change (PNC), negative = inhibition, % at 10 µM. actives 3.1% (n = 140,000);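 active = readout at or below -70, meaning at least 70% loss of cells showing the perinucleolar compartment, a nuclear body marking cancer cells; inconclusive = readout between -30 and a set limit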;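 note: plate controls were DMSO wells for no effect and camptothecin positive control wells for full effect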
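Read-out is percentage of cells bearing a perinucleolar compartment, from automated 20x imaging of fixed, Hoechst-stained PC3M PTB-GFP cells. Cells were seeded 4 h, then exposed 16 h to compound (23 nl of library stock) in duplicate plates.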
HPGD block = inhibitors of human 15-hydroxyprostaglandin dehydrogenase (HPGD) | P15428 | purified HPGD, NADH fluorescence kinetic, PGE2 substrate | Potency, µM, without a hit: top-dose activity change, negative = inhibition, actives largely listed as inhibitors | actives 4.3% (n = 150,000) | AID 894; note: potency is the fitted concentration of half-maximal effect
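NADH formation kinetics: reaction with 30 uM PGE2 and 1 mM NAD+ (final), 20 nM enzyme, Tris-HCl pH 8 with Tween 20, after 15 min compound preincubation at room temperature. Fluorescence change, last versus first of five reads.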
ALDH1A1 block = inhibitors of human aldehyde dehydrogenase 1A1. Purified ALDH1A1, NADH fluorescence, propionaldehyde substrate. actives 7.3% (n = 220,000). AID 1030. Potency, µM (titrated, usually from 75.3 µM), without a hit: top-dose activity, negative = inhibition, hits mostly inhibitors. P00352;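 note: potency is the fitted concentration of half-maximal effect; plate controls were no enzyme wells and a reference inhibitor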
ALOX12 inhib = inhibitors of human 12-lipoxygenase (ALOX12) | P18054 | purified 12-hLO, xylenol orange hydroperoxide absorbance | Potency, µM (doses to about 57.1 µM), without a hit: top-dose activity change, negative = inhibition, hits mostly inhibitors | actives 0.12% (n = 150,000); active = well fitted curve in the direction sought with a large enough effect; inconclusive = small, poorly fitted or top-dose-only effect, or another doubt; inactive = no such curve, though single readings can be large; an effect the other way counts as inactive or inconclusive; note: potency is the fitted concentration of half-maximal effect; nearly all actives have a fitted effect of over 55% in size
Target sequence (P18054 whole entry, looked up): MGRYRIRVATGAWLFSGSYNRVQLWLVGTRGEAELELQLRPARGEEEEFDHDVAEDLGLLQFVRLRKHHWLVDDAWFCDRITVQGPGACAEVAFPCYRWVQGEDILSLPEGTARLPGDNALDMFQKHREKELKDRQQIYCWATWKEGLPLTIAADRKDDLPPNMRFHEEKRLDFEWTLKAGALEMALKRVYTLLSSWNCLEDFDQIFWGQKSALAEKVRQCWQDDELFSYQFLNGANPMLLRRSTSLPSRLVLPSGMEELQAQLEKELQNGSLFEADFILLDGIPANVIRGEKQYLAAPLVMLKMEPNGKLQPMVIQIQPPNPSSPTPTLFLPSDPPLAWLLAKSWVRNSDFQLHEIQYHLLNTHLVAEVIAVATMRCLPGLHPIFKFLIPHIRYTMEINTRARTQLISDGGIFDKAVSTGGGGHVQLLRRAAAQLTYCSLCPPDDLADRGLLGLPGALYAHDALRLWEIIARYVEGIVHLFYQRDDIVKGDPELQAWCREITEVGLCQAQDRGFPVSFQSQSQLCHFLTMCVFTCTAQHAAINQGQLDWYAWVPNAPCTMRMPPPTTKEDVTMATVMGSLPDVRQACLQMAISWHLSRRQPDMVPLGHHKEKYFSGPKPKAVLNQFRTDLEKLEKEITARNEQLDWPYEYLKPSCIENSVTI
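Purified human 12hLO (150 nM final) was preincubated with compounds for 15 min at room temperature in 25 mM Hepes pH 7.0, 0.01% Triton X-100, then reacted with 40 uM arachidonic acid for 30 min. Hydroperoxide was detected with ferrous iron/xylenol orange.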
IMPase Li cell = membrane-permeable IMPase blocker, potentiated with lithium; CHO-M1 cells, IP1 TR-FRET (IP-One), carbachol + lithium; Potency, µM (doses to about 59.4 µM), for the others: at the top dose activity, negative = IMPase inhibition, actives largely listed as inhibitors; actives 0.35% (n = 210,000); AID 1457; active = well fitted curve in the direction sought with a large enough effect; inconclusive = small, poorly fitted or top-dose-only effect, or another doubt; inactive = no such curve, though single readings can be large; an effect the other way counts as inactive or inconclusive;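 note: IP1 builds up when IMPase is blocked and the TR-FRET signal falls; potency is the fitted concentration of half-maximal effect; plate controls were basal vehicle for no effect and high inhibitor control for full effect; nearly all actives have a fitted effect of over 50% in size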
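Readout is a homogeneous TR-FRET IP1 immunoassay (Ex 320, Em 665 and 620), where raised cytosolic IP1 lowers signal. Cells were CHO-M1 treated 30 min at 37C with test compounds plus a little lithium; AC50 values came from Hill-equation fitting.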
IMPase inh = membrane-permeable compound that blocks inositol monophosphatase; 120,000 tested, under 10 active; inhibition (IP1 accumulation), % at 46.1 µM; P97697; AID 901; CHO-M1 cells, IP1 accumulation, HTRF TR-FRET ratio; active = well fitted curve in the direction sought with a large enough effect in the signal ratio, not every such curve was filed as active; inconclusive = small, poorly fitted or top-dose-only effect, or a change in a side signal; inactive = no such curve, though single readings can be large or run the other way; the % refers to the signal ratio;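 note: cells stimulated with carbachol in lithium chloride buffer; plate controls were DMSO basal wells for no effect and reference inhibitor wells for full effect; higher means more IMPase inhibition seen as more IP1 and lower FRET ratio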
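Carbachol-driven Gq signalling in CHO-M1 cells (2000/well) generates IP1. Compounds that block IMPase raise IP1 and so reduce the FRET signal from Eu-anti-IP1 and d2-IP1 after a 10 min room-temperature lysis.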
The depositor's hits bear a star; ? = inconclusive; nt = no result shown; ! = not confirmed by another sample; [ ] = dose if it differs, or a comment. Unless noted, calls come from the whole dose curve; as a rule, active = well fitted inhibition curve with a large enough effect (not every such curve was filed as active); inconclusive = small, poorly fitted or top-dose-only effect, or another doubt; inactive = no such curve, though single readings can be large or run the other way. Unless noted, % is set by controls: 0 for no effect and ±100 for the full control effect.

SMILES | PNC inhibitor | HPGD block | ALDH1A1 block | ALOX12 inhib | IMPase Li cell | IMPase inh
CCOC(=O)OCC1OC(C#Cc2ccc(F)cc2F)C=CC1OC(=O)OCC (stereo unspecified) | nt | nt | -5%[13.5 µM] | nt | nt | nt
COc1ccccc1N1CCN(/N=C/c2cc(OC)c(O)c(OC)c2)CC1 | 31 | ? | 16µM* | -19% | 26% | nt
CC(C)NC(=O)N1CC[C@@]2(CCCN(S(=O)(=O)c3ccccc3)C2)C1 | nt | -2% | 16% | -1% | -5% | nt
COc1ccc(NCc2ccc([N+](=O)[O-])s2)c(OC)c1 | 43 | -14% | 25µM* | -7% | 2% | nt
CN1CCN(c2ncc3ncc(=O)n(CCc4ccccc4)c3n2)CC1 | nt | nt | ? | nt | 21% | nt
COc1ccc(N(C)S(=O)(=O)c2cccc(C(=O)OC(C(=O)Nc3cc(C)cc(C)c3)c3ccccc3)c2)cc1 (stereo unspecified) | -102* | -3% | 8% | -1% | 9% | nt
CC(C)c1nnc(NC(=O)C2CCCO2)s1 (stereo unspecified) | nt | nt | 3.8µM* | nt | 11% | nt
Cc1cc(C)nc(NC(=O)c2c(-c3ccccc3Cl)noc2C)n1 | ? | -10% | 0% | -1% | 10%[38.3 µM] | 13
O=C(CSc1nc2ccccc2o1)c1cc2ccccc2oc1=O | -19 | -6% | -4% | -9% | 9% | -1
O=[N+]([O-])c1cccnc1N1CCCCC1 | 7 | -9% | -3% | 0% | -6%[38.3 µM] | 4
Cc1ccc(Cn2c(SCC(=O)NCC3CCCO3)nc3c2c(=O)n(C)c(=O)n3C)cc1 (stereo unspecified) | nt | nt | 22µM* | nt | 18% | nt
N#Cc1c(NC(=O)CSc2nc(N)cc(=O)[nH]2)sc2c1CCCCCC2 | -27 | -6% | 2% | -2% | 12%[38.3 µM] | 1
CSc1ccc(S(=O)(=O)NCCOc2ccccc2C)cc1 | 23 | -20% | 13µM* | -2% | 25%[38.3 µM] | 11
Cc1ccc(-c2nnc(Nc3ccc(O)cc3)c3ccccc23)cc1S(=O)(=O)NCc1nc2ccccc2[nH]1 | nt | nt | nt | nt | nt | 5
CCCC(O)(CCC)C(=O)NN(C(=O)CCl)c1ccccc1 | ? | -10% | 25µM* | 1% | 7% | 3
CCN(CC)S(=O)(=O)c1ccc(N2CCCCC2)c(NC(=O)/C=C/c2cc(OC)c(OC)c(OC)c2)c1 | ? | -29% | 13µM* | -2% | 6% | nt
Cc1cc2ccccc2n1CCNC(=O)Cc1cccc2ccccc12 | -108* | -29% | ? | -9% | -62%[38.3 µM] | ?
CC(=O)c1c(C)oc2c(Cl)cc(NS(=O)(=O)c3cc(C)c(C)cc3C)cc12 | nt | nt | nt | nt | nt | -7
CC1(C)CC(=O)C(C(c2ccc(F)cc2)C2C(=O)CC(C)(C)CC2=O)C(=O)C1 | -1 | -7% | ? | 1% | -3% | nt
CC(C)(C)N1C(=O)[C@H]2[C@H]3[C@H](O)[C@H](O)C/C(=N/OCc4ccccc4)[C@H]3CC[C@@H]2C1=O | nt | nt | 5%[13.5 µM] | nt | nt | nt
CC(C)(C)NC(=O)C(c1cccnc1)N(C(=O)c1csnn1)c1ccccc1 (stereo unspecified) | nt | nt | 10% | nt | 7% | nt
Nc1ncn([C@@H]2O[C@H](CO)[C@@H](O)[C@H]2O)c(=O)n1 | nt | -8% | 22µM*! | -6% | 2% | 2
COc1ccc(CN(C(=O)c2ccco2)c2ccc(C)cc2)cc1OC | ? | -7% | 7.9µM* | -5% | 6%[38.3 µM] | 7
Cc1cc(-c2n[nH]c(=S)n2/N=C/c2cc([N+](=O)[O-])ccc2Cl)n[nH]1 | 11 | 25µM* | ? | -2% | -1% | nt
O=CNn1cnc2c(oc3nc(-c4ccccc4)cc(-c4ccco4)c32)c1=O | nt | nt | ? | nt | -17% | nt
SMILES | PNC inhibitor | HPGD block | ALDH1A1 block | ALOX12 inhib | IMPase Li cell | IMPase inh
Cc1onc(-c2ccccc2Cl)c1C(=O)Nc1nnc(-c2cccc([N+](=O)[O-])c2)s1 | -108* | -14% | ? | -5% | 18%[38.3 µM] | -3
Cc1noc(C)c1-c1cc(N(C)C)ncn1 | nt | -13% | 7% | 1% | -3% | nt
COc1ccc(NC(=O)c2ccc3c(=O)n(-c4ccc(OC)cc4OC)c(=S)[nH]c3c2)cc1 | nt | nt | 13µM* | nt | 9% | nt
O=c1cnc2cnc(Oc3ccccc3)nc2n1Cc1cccs1 | nt | -12% | ? | 3% | 19% | nt
CCC(C(=O)Nc1cc(C)ccc1OC)n1nnc(C(=O)OC)c1C(=O)OC (stereo unspecified) | nt | nt | nt | nt | nt | 6
N#Cc1ccc(CN2CCCC3(CCN(S(=O)(=O)c4ccccc4)CC3)C2)cc1 | nt | 0% | ? | -3% | 16% | nt
CC(c1nnnn1C1CCCCC1)N(Cc1ccccc1)Cc1cccnc1 (stereo unspecified) | -100* | -8% | -8% | -2% | 8% | -4
CCOc1ccc(-n2nc(C(=O)N3CCN(CC)CC3)c3ccccc3c2=O)cc1 | -86* | -20% | 15% | 4% | 5% | 0
COC(=O)c1ccc(C(NC(=O)OCc2ccccc2)/C(C)=C/[C@@H](C)C(=O)NCc2nc3ccccc3s2)cc1 (stereo partly specified) | nt | -8% | -10% | 1% | 7% | nt
CCc1nnc(NS(=O)(=O)c2ccc(NC(=S)NC(=O)/C=C/c3ccc(F)cc3)cc2)s1 | ? | -17% | ? | -8% | 7% | 0
S=C(c1nc2ccccc2[nH]1)N1CCOCC1 | ? | ? | 13µM* | -6% | 1% | 4
Cc1cc(C)nc(N2N=C(C(C)(C)C)CC2=O)n1 | 18 | -4% | 6.3µM* | 4% | 25%[38.3 µM] | 6
CSC1=C(C#N)C(c2ccccc2Cl)C(C(=O)c2cccs2)C(O)(C(F)(F)F)N1 (stereo unspecified) | ? | 2% | -8% | -4% | 5% | nt
c1ccc(N/N=C(\Cc2ncc[nH]2)c2ccccc2)cc1 | nt | nt | 7.1µM* | nt | -15% | nt
COc1ccccc1CCn1c(=O)c(C)nc2cncnc21 | nt | -8% | -4% | -7% | 4% | nt
COn1c(SC(C)C)nc2ccccc2c1=O | 19 | -13% | 3% | 3% | -2%[38.3 µM] | 1
O=C1C(=O)N(Cc2cccnc2)C(c2ccccn2)/C1=C(/O)c1ccc(Br)cc1 (stereo unspecified) | -18 | -5% | 7% | -8% | ? | -8
CCOC(=O)c1cc(-c2nnc(SCC(=O)Nc3ccc(F)cc3)o2)c(C)nc1C | 10 | 14µM* | 10µM* | 5% | -7%[38.3 µM] | 12
S=c1[nH]nc(-c2ccccn2)n1/N=C/c1ccc(Br)s1 | 8 | 7.9µM* | ? | ? | 3% | 16
